Only some compounds are listed: those with a hit (about 8% of all), similar ones and a draw of the others.
RORgamma inh: qHTS for inhibitors of ROR gamma transcriptional activity; Drosophila S2 Gal4-RORgamma UAS-luciferase reporter, 20 h; Potency, µM (titrated, usually from 53.6 µM), for inactives: top-dose activity change, negative = inhibition, hits mostly inhibitors; AID 2551, 2010; 310,000 tested, 5.4% active; note: potency is the fitted concentration of half-maximal effect; nearly all actives have a fitted effect of over 60% in size
Target sequence (P51450 whole entry, looked up, the tested form may be a part): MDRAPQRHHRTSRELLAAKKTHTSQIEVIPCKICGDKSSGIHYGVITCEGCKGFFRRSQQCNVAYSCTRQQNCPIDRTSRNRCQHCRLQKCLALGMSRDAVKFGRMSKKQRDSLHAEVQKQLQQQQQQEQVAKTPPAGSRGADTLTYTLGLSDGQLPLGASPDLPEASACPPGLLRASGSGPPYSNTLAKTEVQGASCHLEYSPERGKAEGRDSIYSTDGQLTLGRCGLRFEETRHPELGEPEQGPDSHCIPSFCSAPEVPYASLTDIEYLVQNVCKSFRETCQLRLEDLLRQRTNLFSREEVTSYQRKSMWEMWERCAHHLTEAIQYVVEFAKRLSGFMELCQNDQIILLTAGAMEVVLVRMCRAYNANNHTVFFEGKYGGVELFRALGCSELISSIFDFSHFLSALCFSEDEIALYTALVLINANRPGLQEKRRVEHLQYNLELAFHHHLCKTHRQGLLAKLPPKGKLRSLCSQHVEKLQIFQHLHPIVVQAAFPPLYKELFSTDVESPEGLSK
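Stable Schneider cell line, Gal4 DNA-binding domain fused to ROR gamma, UAS-luciferase. Cmpd 1 hr RT → CuSO4 700 uM final → 20 hr RT → luciferase reagent 10 min → luminescence.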
VP16 counter: VP16 counterscreen qHTS for inhibitors of ROR gamma transcriptional activity | Drosophila S2 Gal4-VP16 UAS-luciferase, luminescence, 20 h | Potency, µM (highest dose often 53.6 µM), for inactives: at the highest dose activity, negative = inhibition, most hits filed as inhibitors | 310,000 tested, 3.5% active;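 note: Gal4-VP16 expression switched on by copper sulfate through the metallothionein promoter; potency is the fitted concentration of half-maximal effect; nearly all actives have a fitted effect of over 50% in size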
ELG1 DNA repair: qHTS screen for small molecules that inhibit ELG1-dependent DNA repair in human embryonic kidney (HEK293T) cells expressing luciferase-tagged ELG1; HEK293T ELG1-luciferase reporter, luminescence, 16 h; DNA damage induced by 5-fluorouridine; Potency, µM (doses to about 46.1 µM), without a hit: at the highest dose activity change, negative = inhibition, hits mostly inhibitors; 330,000 tested, 2.3% active; AID 504467, 2011; note: potency is the fitted concentration of half-maximal effect; nearly all actives have a fitted effect of over 55% in size
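Quantitative HTS, concentration-response format. 2,000 cells/well co-treated with 5-fluorouridine and compound, 16 hr in 5% CO2 at 37 °C; ONE-Glo luminescence read after 30 min.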
Coupling enz: qHTS Assay for Inhibitors of Fructose-1,6-bisphosphate Aldolase from Giardia Lamblia: Coupling assay counterscreen; activity change, negative = inhibition, % at 58.2 µM, hits read low; coupling enzyme system counterscreen, AmpLite Red fluorescence; 290,000 tested, 0.67% active; AID 2472, 2010; in the data active = activity change below about -30%
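First, compound is pin-transferred into glyceraldehyde-3-phosphate coupling-enzyme reagent at 57.5 uM final and held 10 min at RT. Next, substrate, coupling system and AmpLite Red are added. After 20 min RT, fluorescence (525/598 nm) is read.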
TSHR antagonist: Antagonists of the Thyroid Stimulating Hormone Receptor: HTS campaign; 330,000 tested, 0.2% active; AID 504810, 2011; activity change, negative = inhibition, % at 11.5 µM; TSHR-expressing cells, TSH-stimulated cAMP HTRF, 2 h; active compounds read low;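 active = activity change below a set negative limit, meaning inhibition stronger than a set level, cut at about -70% in these data; inconclusive = activity change between two set negative limits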
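TSHR-expressing cells were treated with compounds, then stimulated with TSH at EC80 (4nM final) for 2 hours at 37 deg C. Cellular cAMP was measured by HTRF competition between lysate cAMP and cAMP-d2 for a cryptate-labelled anti-cAMP antibody.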
* = called active by the depositor; ? = inconclusive; / = no result shown; [ ] = another dose, or the depositor's remark. Unless noted, calls come from the whole dose curve; as a rule, active = well fitted curve in the direction sought with a large enough effect; inconclusive = small, poorly fitted or top-dose-only effect, or another doubt; inactive = no such curve, though single readings can be large; an effect the other way counts as inactive or inconclusive. % is set by controls: 0 for no effect and ±100 for the full control effect.

SMILES	RORgamma inh	VP16 counter	ELG1 DNA repair	Coupling enz	TSHR antagonist
CCOC(=O)C(NCc1ccccn1)(NC(=O)c1cccnc1)C(F)(F)F (stereo unspecified)	16µM*	1%	-9%	-1	16
CCOc1ccc(-n2nc3ccc(NC(=O)c4ccc5c(c4)OCCO5)cc3n2)cc1	10µM*	11µM*	?	-1	2
Cc1cnc(CNc2cc(-c3ccc4c(c3)OCO4)ncn2)cn1	34%	-7%	/	-1	/
COc1c(C)c2c(c(O)c1CC=C(C)CCC(=O)OCCN1CCOCC1)C(=O)OC2	5%	-3%	/	1	/
COc1cccc2sc(Nc3nc(-c4ccccn4)cs3)nc12	0.045µM*	/	?	-14	1
CC1CCN(CC(O)COc2ccc(-c3ccccc3)cc2)CC1 (stereo unspecified)	-8%[1.91 µM]	7%	-6%	0	4
S=C(NCCc1ccccc1)NCc1cccs1	11µM*	-84%	?	1	8
CN(C)S(=O)(=O)c1cccc(NC(=S)NCCc2ccccn2)c1	15%	8%	-6%	-2	0
Cc1ccc(C(=O)NC(=S)NCC2CCCO2)cc1Br (stereo unspecified)	5µM*	?	?	4	-6
COc1ccc(C(=O)NC(=S)Nc2ccc(CN3CCOCC3)cc2)cc1Br	7.1µM*	18µM*	23µM*	-1	9
Cc1onc(-c2ccccc2Cl)c1C(=O)Nc1nnc(-c2ccc(Br)cc2)s1	10µM*	22µM*	-19%	4	-18
CC(=O)c1cccc(NC(=O)c2cc(-c3ccncc3)nc3ccccc23)c1	/	/	21µM*	/	-8
CS(=O)(=O)c1ccc2nc(NC(=O)c3cccs3)sc2c1	14µM*	8.9µM*	?	3	-3
Cc1ccc(C=Nc2ccccc2C(N)=O)o1	?	20µM*	?	-10	24
COc1cc(/C=C2/SC(=S)NC2=O)ccc1OS(=O)(=O)c1ccc(C)cc1	?	?	?	6	?
CN1CCC2(CC1)CCN(C(=O)c1cc(C(F)(F)F)cc(C(F)(F)F)c1)CC2	-9%	5%	/	4	/
CC(C)(C)OC(=O)N1CCC(Cc2cc(-c3cccnc3)no2)(C(=O)O)CC1	/	/	11%	/	-4
COC(=O)c1ccc(C#CC(NP(=O)(c2ccccc2)c2ccccc2)c2ccccc2)cc1 (stereo unspecified)	?	-11%	/	5	/
CCCCC(=O)OC1CCC2C3CCc4cc(O)ccc4C3CC[C@]12C (stereo partly specified)	15%	?	/	-6	/
COc1ccc(C)cc1NC(=O)C(=O)c1cn(CC(=O)N2CCCC2)c2ccccc12	18%	9%	?	/	-9
COc1ccc(N=[N+]([O-])c2ccc(OC)cc2)cc1	8.9µM*	?	/	/	/
COc1cccc(C(=O)NC(=S)Nc2ccccc2N2CCCC2)c1	4µM*	13µM*	-14%	-1	7
C[C@H](N)C(=O)N[C@@H](CO)C(=O)N[C@H](C(=O)N[C@H](C(=O)N[C@H](C(=O)N[C@@H](CC(N)=O)C(=O)N[C@@H](Cc1ccc(O)cc1)C(=O)N[C@H](C(=O)O)[C@@H](C)O)[C@@H](C)O)[C@@H](C)O)[C@@H](C)O	2%	3%	/	0	/
Cc1cccc(NC(=S)NC2CCCC2)c1C	7.1µM*	7.1µM*	-4%	-2	-16
C=CCn1c(SCC(=O)Nc2cc(OC)c(NC(=O)c3ccco3)cc2OC)nnc1-c1ccncc1	?	2%	23µM*	2	1
SMILES	RORgamma inh	VP16 counter	ELG1 DNA repair	Coupling enz	TSHR antagonist
CCCC(=O)Nc1ccc(C2C(=O)c3ccccc3C2=O)cc1	11µM*	11µM*	?	6	-1
COc1ccc(Cc2nnc(NC(=O)c3ccccc3)s2)cc1OC	2%	17%	?	1	10
CN(C)/C=N/c1c(C#N)cnn1-c1ccccc1	13%	-3%	-1%	0	-3
C[C@@]12CC[C@@H]3c4ccc(O)cc4C[C@H](CCCCCCCCCS(=O)CCCC(F)(F)C(F)(F)F)[C@H]3[C@@H]1CC[C@@H]2O (stereo partly specified)	19%	-10%	/	-2	/
COc1ccc(NC(=O)N2CCN(c3ccc([N+](=O)[O-])cc3)CC2)cc1	-14%	-1%	8%	1	7
S=C(NCC1CCCO1)N1CCN(c2nc(-c3ccccc3)cs2)CC1 (stereo unspecified)	40%	-1%	23µM*	0	-13
CCc1noc(C)c1C(=O)N(CC(C)C)c1c(N)n(Cc2ccccc2)c(=O)[nH]c1=O	/	/	?	/	3
COc1ccc(C(=O)N2CCC[C@@]3(CCN(c4ccccn4)C3)C2)cc1	0%	-8%	/	-1	/
Oc1[nH]c2ccccc2c1N=NC(=S)NCCc1ccccc1	4.5µM*	3.2µM*	-29%	-2	9
CC(=O)OCC1OC(C#Cc2ccccc2)C=CC1OC(C)=O (stereo unspecified)	?	?	/	-1	/
NS(=O)(=O)O	36%	-3%	/	/	/
O=C(O)CC/C(=N\Nc1ccc(S(=O)(=O)N2CCCC2)cc1[N+](=O)[O-])c1cccs1	-20%	11%	21µM*	8	-18
CC(/C=N/n1c(-c2ccccn2)n[nH]c1=S)=C\c1ccccc1	3.5µM*	-9%	?	2	-1
Cc1cc(N2CCN(c3ccccc3)CC2)nc(-c2ccccc2O)n1	3%	2%	?	0	-14
COc1ccc(C(=O)CNc2ccc3ccccc3c2)cc1	13µM*	?	?	-10	8
O=C(/C(=C(\O)c1ccccc1)c1nc2ccccc2[nH]1)c1ccccc1	7.9µM*	?	-20%	0	-7
COc1ccc(O[C@H]2C=C[C@@H](c3ccccc3)O[C@H]2COC(=O)CC/C(C)=N/OCC[C@@H]2C=C[C@H](OC(C)=O)[C@H](COC(C)=O)O2)cc1	8%[10 µM]	-4%[10 µM]	/	-2	/
C(=N\Nc1nc2ccccc2[nH]1)/c1c[nH]c2ccccc12	3.5µM*	10µM*	?	0	-5
O=C(CSc1nnc(-c2cccc(F)c2)o1)Nc1nncs1	13µM*	?	?	-3	-10
COc1cc(CCN2C(=O)c3cccc4cccc(c34)C2=O)c(S(=O)(=O)N2CCCCCC2)cc1OC	34%	-13%	?	1	-4
Fc1ccc(C2=NNC(=NCc3ccccc3)SC2)cc1F	14µM*	-26%	?	-2	9
CN(/N=C\c1ccc(O)c(O)c1)c1nc(-c2ccccc2)cc(-c2ccccc2)n1	2.5µM*	3.2µM*	13µM*	-5	14
Clc1ccc(Sc2cc(Cl)c(Cl)cc2Cl)cc1	-12%	-1%	/	0	/
